According to the supplement of paper PMC11732987, “Enantioselective OTUD7B fragment discovery through chemoproteomics screening and high-throughput optimisation” (Communications Chemistry, 2025):

Legend:
Assay in all cases: log2 ratio of Biotin-Ahx-Ub-VS probe labelling (fragment/DMSO); higher = less target engagement (more negative = stronger competition), active = hit call of the paper (q ≤ 0.05, log2 ratio ≤ -1)
Details in all cases: compound concentration: 200 uM; treatment time: 3 h
OTUD6B = molecular target: T1, OTUD6B (UniProt Q8N6M0)
T1 sequence (whole entry): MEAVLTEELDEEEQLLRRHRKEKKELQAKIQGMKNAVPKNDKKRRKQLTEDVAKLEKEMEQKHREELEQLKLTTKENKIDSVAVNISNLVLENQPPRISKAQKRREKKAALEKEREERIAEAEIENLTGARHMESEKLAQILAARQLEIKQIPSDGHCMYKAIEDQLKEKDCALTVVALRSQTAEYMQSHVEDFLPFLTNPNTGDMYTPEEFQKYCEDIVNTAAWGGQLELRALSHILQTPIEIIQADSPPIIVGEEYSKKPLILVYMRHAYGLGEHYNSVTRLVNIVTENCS
Summary of the method: (§1)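 Using Biotin-Ahx-Ub-VS at 0.5 µM final for 1 h, DUBs were labelled in HEK293T lysate (495 µg per sample) that had first been treated in triplicate with fragment at 200 µM or vehicle for 3 h. NeutrAvidin enrichment, LysC and trypsin digestion and diaPASEF LC-MS/MS followed. Spectronaut label-free quantities were global-median-normalised. Values are average log2 fragment/vehicle ratios by unpaired t-test, using proteins with ≥2 unique peptides.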

OTUD7B = molecular target: T2, OTUD7B (UniProt Q6GQQ9)
T2 sequence (whole entry): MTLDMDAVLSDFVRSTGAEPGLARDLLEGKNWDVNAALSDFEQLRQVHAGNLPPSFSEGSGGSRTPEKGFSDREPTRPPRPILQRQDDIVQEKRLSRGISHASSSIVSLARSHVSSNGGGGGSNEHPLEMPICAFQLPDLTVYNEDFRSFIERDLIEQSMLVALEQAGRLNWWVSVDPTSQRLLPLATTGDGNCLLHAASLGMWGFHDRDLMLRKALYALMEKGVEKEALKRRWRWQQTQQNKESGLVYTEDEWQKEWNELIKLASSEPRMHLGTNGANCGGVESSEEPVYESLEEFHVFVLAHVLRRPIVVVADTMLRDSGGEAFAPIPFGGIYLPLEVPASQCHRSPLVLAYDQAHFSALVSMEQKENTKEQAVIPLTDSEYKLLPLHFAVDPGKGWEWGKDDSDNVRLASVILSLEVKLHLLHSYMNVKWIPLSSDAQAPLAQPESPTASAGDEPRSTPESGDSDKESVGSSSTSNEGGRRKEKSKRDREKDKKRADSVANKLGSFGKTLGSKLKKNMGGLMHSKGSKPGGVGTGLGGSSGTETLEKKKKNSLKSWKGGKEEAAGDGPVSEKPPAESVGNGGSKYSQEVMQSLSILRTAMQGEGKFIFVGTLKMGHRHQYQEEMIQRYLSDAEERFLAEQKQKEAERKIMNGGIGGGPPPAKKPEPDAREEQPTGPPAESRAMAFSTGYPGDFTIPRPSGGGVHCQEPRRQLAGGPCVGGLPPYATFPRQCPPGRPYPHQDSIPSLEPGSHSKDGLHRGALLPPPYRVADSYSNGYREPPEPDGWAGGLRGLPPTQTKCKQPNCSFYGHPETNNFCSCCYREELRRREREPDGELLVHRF
Summary of the method: as §1

PRPF8 = PRPF8 (UniProt Q6P2Q9)
Summary of the method: as §1

PSMD7 = molecular target: T3, PSMD7 (UniProt P51665)
T3 sequence (whole entry): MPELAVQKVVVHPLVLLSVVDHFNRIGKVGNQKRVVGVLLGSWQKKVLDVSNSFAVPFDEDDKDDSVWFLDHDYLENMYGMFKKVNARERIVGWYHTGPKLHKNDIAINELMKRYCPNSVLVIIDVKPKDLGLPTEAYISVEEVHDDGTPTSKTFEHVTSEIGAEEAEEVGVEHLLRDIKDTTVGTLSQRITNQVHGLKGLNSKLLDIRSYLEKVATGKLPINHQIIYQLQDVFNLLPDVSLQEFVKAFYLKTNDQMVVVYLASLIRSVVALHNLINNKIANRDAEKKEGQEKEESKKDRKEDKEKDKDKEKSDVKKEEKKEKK
Summary of the method: as §1

UCHL1 = UCHL1 (UniProt P09936)
Summary of the method: as §1

UCHL3 = molecular target: T4, UCHL3 (UniProt P15374)
T4 sequence (whole entry): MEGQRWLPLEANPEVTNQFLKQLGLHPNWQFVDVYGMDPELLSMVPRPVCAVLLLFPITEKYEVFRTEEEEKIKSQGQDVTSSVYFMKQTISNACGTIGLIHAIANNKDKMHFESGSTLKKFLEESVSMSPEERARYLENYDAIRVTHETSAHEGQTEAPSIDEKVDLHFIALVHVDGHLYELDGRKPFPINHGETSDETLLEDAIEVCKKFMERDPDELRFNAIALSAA
Summary of the method: as §1

UCHL5 = molecular target: T5, UCHL5 (UniProt Q9Y5K5)
T5 sequence (whole entry): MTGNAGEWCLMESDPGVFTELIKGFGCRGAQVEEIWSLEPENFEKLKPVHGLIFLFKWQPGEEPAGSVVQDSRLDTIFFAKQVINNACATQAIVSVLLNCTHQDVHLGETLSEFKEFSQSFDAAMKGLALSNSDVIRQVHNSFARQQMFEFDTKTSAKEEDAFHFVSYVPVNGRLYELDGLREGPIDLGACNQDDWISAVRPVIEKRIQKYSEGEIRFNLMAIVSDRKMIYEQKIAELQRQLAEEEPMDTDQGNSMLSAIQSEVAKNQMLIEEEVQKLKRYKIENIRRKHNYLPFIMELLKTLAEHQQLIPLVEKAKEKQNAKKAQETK
Summary of the method: as §1

USP10 = USP10 (UniProt Q14694)
Summary of the method: as §1

USP15 = molecular target: T6, USP15 (UniProt Q9Y4E8)
T6 sequence (whole entry): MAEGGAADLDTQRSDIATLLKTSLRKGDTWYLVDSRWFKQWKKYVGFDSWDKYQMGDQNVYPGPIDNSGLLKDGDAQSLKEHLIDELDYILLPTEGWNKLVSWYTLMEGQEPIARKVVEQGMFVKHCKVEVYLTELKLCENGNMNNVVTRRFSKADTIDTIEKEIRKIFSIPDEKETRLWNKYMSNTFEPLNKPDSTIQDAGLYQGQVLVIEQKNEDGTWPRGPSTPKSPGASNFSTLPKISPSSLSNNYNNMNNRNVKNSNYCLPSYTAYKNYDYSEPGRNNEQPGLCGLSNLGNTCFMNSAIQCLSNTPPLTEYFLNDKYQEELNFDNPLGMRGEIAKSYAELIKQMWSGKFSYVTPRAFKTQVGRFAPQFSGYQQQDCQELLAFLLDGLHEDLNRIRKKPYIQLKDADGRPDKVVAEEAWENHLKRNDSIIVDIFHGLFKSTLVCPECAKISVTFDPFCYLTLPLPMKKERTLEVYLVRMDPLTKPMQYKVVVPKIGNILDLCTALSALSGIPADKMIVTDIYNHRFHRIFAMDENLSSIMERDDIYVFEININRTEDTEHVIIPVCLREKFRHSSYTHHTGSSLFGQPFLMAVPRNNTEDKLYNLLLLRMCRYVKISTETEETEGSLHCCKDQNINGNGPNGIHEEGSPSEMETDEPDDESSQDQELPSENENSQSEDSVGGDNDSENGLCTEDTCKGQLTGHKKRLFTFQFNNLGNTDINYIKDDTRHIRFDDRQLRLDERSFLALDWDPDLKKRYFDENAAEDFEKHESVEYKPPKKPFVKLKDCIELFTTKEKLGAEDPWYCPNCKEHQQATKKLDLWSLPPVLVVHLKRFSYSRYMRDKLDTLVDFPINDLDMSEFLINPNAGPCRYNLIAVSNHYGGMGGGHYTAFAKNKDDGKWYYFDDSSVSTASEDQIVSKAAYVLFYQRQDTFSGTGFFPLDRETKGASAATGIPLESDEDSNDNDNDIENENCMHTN
Summary of the method: as §1

USP16 = USP16 (UniProt Q9Y5T5)
Summary of the method: as §1

Measured: log2 ratio of Biotin-Ahx-Ub-VS probe labelling

Chain of UCHL1 (P09936 whole entry, looked up): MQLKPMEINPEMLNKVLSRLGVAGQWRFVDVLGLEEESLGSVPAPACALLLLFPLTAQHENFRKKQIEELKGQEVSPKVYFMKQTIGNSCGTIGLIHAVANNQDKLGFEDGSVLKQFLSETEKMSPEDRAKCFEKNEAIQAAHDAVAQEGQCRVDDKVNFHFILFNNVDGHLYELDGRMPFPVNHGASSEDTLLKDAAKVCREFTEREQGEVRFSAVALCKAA
Chain of USP16 (Q9Y5T5 whole entry, looked up): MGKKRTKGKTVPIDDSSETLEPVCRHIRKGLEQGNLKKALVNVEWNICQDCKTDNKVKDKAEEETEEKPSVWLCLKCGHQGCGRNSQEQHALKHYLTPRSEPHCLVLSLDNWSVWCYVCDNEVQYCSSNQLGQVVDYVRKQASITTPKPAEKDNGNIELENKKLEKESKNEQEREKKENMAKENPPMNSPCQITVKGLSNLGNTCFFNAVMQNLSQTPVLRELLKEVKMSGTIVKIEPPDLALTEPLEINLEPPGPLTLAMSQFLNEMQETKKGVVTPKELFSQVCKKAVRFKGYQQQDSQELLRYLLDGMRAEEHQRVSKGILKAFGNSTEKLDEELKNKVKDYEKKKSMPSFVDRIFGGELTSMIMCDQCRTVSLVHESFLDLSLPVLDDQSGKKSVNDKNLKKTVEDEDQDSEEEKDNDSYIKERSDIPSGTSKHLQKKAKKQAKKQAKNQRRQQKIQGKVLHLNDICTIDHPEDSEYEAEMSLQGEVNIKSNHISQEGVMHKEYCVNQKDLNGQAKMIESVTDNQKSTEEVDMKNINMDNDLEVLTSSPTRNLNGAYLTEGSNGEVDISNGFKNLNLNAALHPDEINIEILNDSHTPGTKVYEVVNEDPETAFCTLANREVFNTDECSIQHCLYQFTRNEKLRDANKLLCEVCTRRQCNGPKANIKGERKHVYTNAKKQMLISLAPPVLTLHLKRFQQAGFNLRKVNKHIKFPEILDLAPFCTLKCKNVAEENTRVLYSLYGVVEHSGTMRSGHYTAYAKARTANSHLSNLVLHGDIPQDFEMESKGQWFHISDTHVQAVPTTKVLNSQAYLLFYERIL
Chain of USP10 (Q14694 whole entry): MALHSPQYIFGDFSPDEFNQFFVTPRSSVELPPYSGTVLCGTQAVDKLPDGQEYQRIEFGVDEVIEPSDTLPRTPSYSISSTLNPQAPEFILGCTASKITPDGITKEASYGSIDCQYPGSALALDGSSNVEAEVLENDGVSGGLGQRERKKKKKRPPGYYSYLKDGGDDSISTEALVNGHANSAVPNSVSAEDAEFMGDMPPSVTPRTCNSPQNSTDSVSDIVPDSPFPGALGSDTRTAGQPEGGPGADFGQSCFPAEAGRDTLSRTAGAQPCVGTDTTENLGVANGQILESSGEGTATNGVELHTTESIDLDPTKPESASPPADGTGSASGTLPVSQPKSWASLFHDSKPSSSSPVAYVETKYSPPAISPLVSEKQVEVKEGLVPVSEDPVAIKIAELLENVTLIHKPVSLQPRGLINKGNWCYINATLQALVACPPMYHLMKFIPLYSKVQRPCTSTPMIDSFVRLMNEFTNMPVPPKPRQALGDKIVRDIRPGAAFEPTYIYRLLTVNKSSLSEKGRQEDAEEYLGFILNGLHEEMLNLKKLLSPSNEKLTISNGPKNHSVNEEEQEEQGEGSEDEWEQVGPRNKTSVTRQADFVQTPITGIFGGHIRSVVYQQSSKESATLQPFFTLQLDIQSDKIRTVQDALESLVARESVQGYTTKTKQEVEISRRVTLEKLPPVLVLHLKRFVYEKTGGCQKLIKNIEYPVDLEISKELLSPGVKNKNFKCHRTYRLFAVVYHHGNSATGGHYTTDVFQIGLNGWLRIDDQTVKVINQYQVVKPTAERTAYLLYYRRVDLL

COc1ccc(C2CCCN2C(=O)CCl)c(OC)c1 (stereo not given)
inactive: OTUD6B -0.302 | OTUD7B -0.122 | PRPF8 0.164 | PSMD7 -0.138 | UCHL5 -0.34 | USP10 -0.166 | USP15 -0.424 | USP16 -0.285
active: UCHL1 -1.67 | UCHL3 -1.75
